In PubChem BioAssay:
Activity calls are given as the source filed them.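 Rule for the calls, unless noted: active = fluorescence slope after compound addition differing from the mean of all screened samples at 99.7% confidence, in either direction; inactive = the rest.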

Tests used:
[1] = inhibitors of TNFa-induced NFkB p65 translocation, primary screen, imaging, HUVEC, MLSMR starter and 10KST1 sets (AID 438;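 active = inhibition above 20% together with a positive visual image hit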;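 note: compound added about 3h40 before a 20 min TNFalpha stimulation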;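 for inhibition: signal is the nuclear over cytoplasmic p65 intensity ratio per well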); conditions: HUVEC TNFa-induced p65 nuclear translocation; cell count: measured here: nuclei count (cytotoxicity indicator), at 2.08 µM; inhibition: at 2 µM, stronger effect = higher value, 0% TNFa-plus-vehicle, 100% no-TNFa wells
[2] = reduction of polyQ htt aggregates in cells – imaging, exon1htt(103Q)mCFP cells, high-content imaging, primary screen (AID 483;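 active = visual image review flags a hit and inhibition of aggregation exceeds 20%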;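 note: compound exposure lasted 3 days before fixation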;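 for nuclei count: percent of the per-plate median nuclei count of sample wells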); conditions: exon1htt(103Q)mCFP cell line, aggregate imaging, at 2 µM; inhibition of aggregation: stronger effect = higher value; nuclei count: measured here: cell count, toxicity
[3] = endothelial E-selectin expression blockers – imaging, HUVEC, immunofluorescence, MLSMR starter and 10KST1 sets, primary screen (AID 487;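 active = visually confirmed hit in the image check and inhibition above 20%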;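 for inhibition: signal is fraction of cell area covered by stained E-selectin grains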;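 for nuclei count: 100% = median nuclei count of all wells on the same plate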); conditions: HUVEC TNFalpha-induced E-selectin immunofluorescence imaging, at 2 µM; inhibition: stronger effect = higher value; nuclei count: measured here: cell number, toxicity
[4] = target: Voltage-gated potassium channel subunit beta-2 (Rattus norvegicus) (UniProt P62483); assay: inhibitors of rat Kvbeta2 reductase activity – biochemical, NADPH fluorescence, primary screen (AID 622;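 active = fluorescence slope higher than the sample average by over 3 SD, cut at about -0.22 in these data, passing the limit was not always enough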;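 note: slope of raw intensity against log time taken from 70 to 1610 s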); conditions: recombinant KvBeta, 4-cyanobenzaldehyde reduction, at 10 µM, stronger effect = higher value
[5] = target: Voltage-gated potassium channel subunit beta-2 (Rattus norvegicus) (UniProt P62483); assay: enhancers of rat Kvbeta2 NADPH turnover – biochemical, NADPH fluorescence, primary screen (AID 623;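 active = NADPH fluorescence slope more negative than the mean of all samples by about 3 SD, 99.7% confidence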;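 note: fluorescence intensity change per second fitted from 20 to 320 s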); conditions: Recombinant KvBeta, NADPH fluorescence decrease slope, 10 min; at 10 µM; stronger effect = lower value
[6] = target: Alpha-2C adrenergic receptor (Homo sapiens) (UniProt P18825); assay: compounds altering alpha2C-coupled GIRK flux – cell-based, HEK293 alpha2C/GIRK1/2, thallium flux, primary screen (AID 624); conditions: thallium flux BTC fluorescence, at 10 µM, actives lie on both sides;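 note: slope of fluorescence ratio to pre-addition baseline per second over 15 to 24 s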
[7] = blockers of RIG-like receptor reporter activation – cell-based, Sendai virus stimulus, luciferase, 10K MLSCN set, TLR/RLR signaling modifier project, primary screen (AID 602276;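 active = inhibition at or above 50% at 10 µM; inactive = inhibition below 50%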;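 note: firefly luciferase from ISG56 promoter only with Renilla not read in this screen; 0% = Sendai virus plus DMSO and 100% = medium plus DMSO without virus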); conditions: HEK293 RL24 IRF3 luciferase reporter, at 10 µM, stronger effect = higher value
[8] = TLR3 IRF3 reporter activation blockers – cell-based, poly I:C stimulus, luciferase, 10K MLSCN set, primary screen (AID 602277;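 active = inhibition of the reporter signal at or above 50%; inactive = inhibition below 50%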); conditions: HEK293-TLR3 RL24 IRF3 luciferase reporter, at 10 µM, stronger effect = higher value

Voltage-gated potassium channel subunit beta-2 (Rattus norvegicus), sequence (P62483 whole entry, looked up): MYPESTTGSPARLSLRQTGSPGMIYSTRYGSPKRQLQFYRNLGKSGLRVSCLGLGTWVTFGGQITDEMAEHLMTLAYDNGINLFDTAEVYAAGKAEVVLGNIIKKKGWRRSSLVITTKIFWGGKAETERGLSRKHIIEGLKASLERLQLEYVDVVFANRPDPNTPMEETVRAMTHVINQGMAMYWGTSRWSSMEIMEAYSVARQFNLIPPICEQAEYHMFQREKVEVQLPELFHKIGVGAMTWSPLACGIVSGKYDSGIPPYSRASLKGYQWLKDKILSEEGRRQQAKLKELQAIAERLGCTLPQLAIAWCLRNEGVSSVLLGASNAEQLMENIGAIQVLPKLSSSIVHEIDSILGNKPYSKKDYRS
Alpha-2C adrenergic receptor (Homo sapiens), sequence (P18825 whole entry, looked up): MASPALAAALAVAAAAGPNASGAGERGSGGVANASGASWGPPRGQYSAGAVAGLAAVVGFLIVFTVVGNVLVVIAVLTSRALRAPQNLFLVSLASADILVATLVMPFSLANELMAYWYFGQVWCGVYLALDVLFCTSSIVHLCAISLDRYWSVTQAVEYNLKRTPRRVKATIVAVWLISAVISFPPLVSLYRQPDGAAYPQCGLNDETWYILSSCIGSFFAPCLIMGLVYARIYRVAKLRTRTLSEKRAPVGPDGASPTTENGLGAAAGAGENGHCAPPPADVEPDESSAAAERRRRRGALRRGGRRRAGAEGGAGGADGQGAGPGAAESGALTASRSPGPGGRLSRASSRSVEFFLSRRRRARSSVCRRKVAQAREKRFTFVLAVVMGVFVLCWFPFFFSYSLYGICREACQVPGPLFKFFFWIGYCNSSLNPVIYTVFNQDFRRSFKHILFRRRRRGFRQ

SMILES	cell count [1]	inhibition [1]	inhibition of aggregation [2]	nuclei count [2] [%]	inhibition [3]	nuclei count [3] [%]	fluorescence slope [4]	NADPH fluorescence slope [5]	slope [6]	inhibition [7]	inhibition [8]
O=C(NCc1ccc(F)cc1)C1CCN(C(=O)NCc2ccccc2)CC1	643	-3.5% (inactive)	2.3% (inactive)	110	-18.5% (inactive)	106	-0.448 (inactive)	-4.9e-05 (inactive)	0.00381 (inactive)	5.76% (inactive)	32.5% (inactive)
O=C(NCCC1=CCCCC1)C1CCN(C(=O)Nc2ccccc2)CC1	206	-6.2% (inactive)	-13.3% (inactive)	92.3	5.2% (inactive)	84.8	-0.439 (inactive)	-5.1e-05 (inactive)	0.00392 (inactive)	2.99% (inactive)	21.5% (inactive)
Cn1c(Cl)nc2ccccc21	467	3.8% (inactive)	12.8% (inactive)	93.2	45.8% (inactive)	93.3	-0.514 (inactive)	-5.9e-05 (inactive)	0.00423 (inactive)	19.3% (inactive)	51% (active)
O=C(NCCC1=CCCCC1)C1CC(=O)N(C2CCCCCC2)C1 (centres undefined)	645	-4.4% (inactive)	-46.5% (inactive)	45.9	-41.7% (inactive)	126	-0.367 (inactive)	-6.2e-05 (inactive)	0.00623 (inactive)	5.65% (inactive)	27.5% (inactive)
O=C1N=C(N2CCOCC2)CS1	309	3.4% (inactive)	-6.9% (inactive)	90.7	36% (inactive)	95.1	-0.519 (inactive)	-1.2e-05 (inactive)	0.00426 (inactive)	6.09% (inactive)	10.7% (inactive)
CCCC(=O)Nc1nnc(CC(=O)OCC)s1	799	-7.3% (inactive)	11% (inactive)	95.6	-35.4% (inactive)	113	-0.614 (inactive)	1.3e-05 (inactive)	0.00516 (inactive)	-5.88% (inactive)	15.8% (inactive)
Cc1ccc(-c2noc(-c3ccccc3C(=O)NCC3CCCO3)n2)cc1 (centres undefined)	763	2% (inactive)	-9% (inactive)	110	8.3% (inactive)	106	-0.442 (inactive)	5.9e-05 (inactive)	0.00648 (inactive)	-20% (inactive)	-30.1% (inactive)
COc1ccc(N2C(=O)CCC(C(=O)N3CCCCC3)C2c2ccc(OC)c(OC)c2)cc1 (centres undefined)	164	-1.9% (inactive)	21.6% (inactive)	96.5	-17.5% (inactive)	97	-0.412 (inactive)	5.3e-05 (inactive)	0.00625 (inactive)	12.8% (inactive)	21.7% (inactive)
CCOC(=O)N1CCN(C(=O)CSc2cc(C)nc3c(-c4ccccc4OC)c(C)nn23)CC1	543	-9.8% (inactive)	-34.4% (inactive)	122	14.7% (inactive)	110	-0.54 (inactive)	1.2e-05 (inactive)	0.00377 (inactive)	-11.1% (inactive)	-5.36% (inactive)
CN(C)S(=O)(=O)c1ccc(Oc2ccc(S(=O)(=O)N(C)C)cc2)cc1	273	-4.4% (inactive)	-0.5% (inactive)	89.3	8.2% (inactive)	80.6	-0.42 (inactive)	3.1e-05 (inactive)	0.00921 (inactive)	-5.78% (inactive)	-20.3% (inactive)
O=C(NCCCNC(=O)c1ccccn1)c1ccccn1	711	-11.9% (inactive)	-10.1% (inactive)	97.9	-77.9% (inactive)	105	-0.491 (inactive)	-7e-05 (inactive)	0.00516 (inactive)	15.1% (inactive)	20% (inactive)
CCOc1ccccc1N1Cc2cc(C)c(C)cc2C1	576	2.9% (inactive)	22.5% (inactive)	110	-9% (inactive)	118	-0.543 (inactive)	1.2e-05 (inactive)	0.00798 (inactive)	-0.273% (inactive)	-2.86% (inactive)
CCN1C(=O)c2cccc3c(NC(=O)c4ccc(S(=O)(=O)N(C)C)cc4)ccc1c23	323	-7.9% (inactive)	-2.1% (inactive)	109	-23.9% (inactive)	111	-0.319 (inactive)	-4.5e-05 (inactive)	0.0056 (inactive)	23.8% (inactive)	30.8% (inactive)
Cc1ccc2cc(CN(Cc3ccc4c(c3)OCO4)Cc3nnnn3Cc3ccco3)c(=O)[nH]c2c1C	338	0.9% (inactive)	29.2% (inactive)	49	-79.9% (inactive)	109	-0.389 (inactive)	4.5e-05 (inactive)	0.00797 (inactive)	39.3% (inactive)	79.5% (active)
